# Experimental data reported in paper PMC4552634, “A New Set of Chemical Starting Points with Plasmodium falciparum Transmission-Blocking Potential for Antimalarial Drug Discovery” (PLoS ONE, 2015).
# Read-outs that look alike come from different tables or passages of the source. The campaign covered roughly 13,000 compounds. About 3,200 (25%) showed an effect of 50% or more. Some of the results follow.
# Test system: P. falciparum stage V gametocytes
# Design: BacTiter-Glo ATP luminescence viability of purified stage V gametocytes in 384-well plates, per cent inhibition versus DMSO
# Settings: 48 h, 5 µM, inhibitor
Structure (SMILES),% Inhibition,% Inhibition (% Inhibition)
CN(Cc1ccccc1)C(=O)c1nn(CCCN2CCC(N3CCCC3)CC2)cc1-c1ccc(Cl)c(Cl)c1 [TCMDC-141730],45.58%,
Cc1cccc2nc(-c3ccc(-c4ccc(CN5CC(C)OC(C)C5)cc4)cc3)[nH]c12.O=C(O)C(F)(F)F (stereo not drawn) [TCMDC-133823],-0.7329%,
CCN1CCC(N(Cc2ccc(-c3ccc(C(F)(F)F)cc3)cc2)C(=O)Cn2c(SCc3cccc(F)c3F)cc(=O)c3ccccc32)C1 (stereo not drawn) [TCMDC-141301],106.2%,
OC(CN1CCN(c2cccc(Cl)c2)CC1)C(c1ccccc1)c1ccccc1 (stereo not drawn) [TCMDC-123456],0.2376%,
O=C(NCCCCN1CCC(c2ccc3c(c2O)CCCC3)CC1)c1ccc(NC(=O)c2ccc(Cl)cc2)cc1 [TCMDC-138645],88.57%,
CCOC(=O)c1cc(=O)c2ccc(OCC#N)cc2o1 [TCMDC-131302],40.87%,
COc1ccc(Nc2nccc(N3CCC(NC(=O)c4cccc(C#N)c4)C3)n2)cc1 (stereo not drawn) [TCMDC-133609],-14.42%,
Cc1[nH]c(C)c(-c2ccc(C#Cc3ccc(F)cc3F)cc2)c(=O)c1Br [TCMDC-134692],64.24%,
CO/N=C(\C)c1ccc2c(c1)CCN(CCC1CCC(NC(=O)/C=C/c3ccc(F)cc3)CC1)CC2 (stereo not drawn) [TCMDC-139922],-74.19%,
Cc1cc(N2CCCC2=O)ccc1-c1ccc(C(=O)N2CCC(Oc3cccc(Cl)c3)CC2)cc1 [TCMDC-136525],-32.31%,
COc1ccc2nc(C)cc(NCc3cccc4ccccc34)c2c1.Cl [TCMDC-138974],-17.8%,
O=C(Cc1cccc2ccccc12)N1CCc2cc3nccc(N4CCN5CCC[C@H]5C4)c3cc21 [TCMDC-140040],-3.161%,
CC(C)(C)c1ccc(CN2CCC(NC(=O)c3ccc(-c4cccc(F)c4)s3)CC2)cc1 [TCMDC-134350],-0.6628%,
CN(C)CCOc1cc(NC(=O)c2ccc(-c3ccc(Cl)cc3Cl)cc2)ccc1-c1ccccc1 [TCMDC-138835],-44.47%,
CCc1ccc(CN2CCC(NC(=O)c3ccc(-c4ccccc4F)s3)CC2)cc1 [TCMDC-134343],-3.563%,
O=C(NC1CCN(CCc2c[nH]c3ccc(F)cc23)CC1)c1ncc(-c2ccccc2)[nH]1 [TCMDC-131972],5.191%,
CCc1cc(COc2ccc(CNCCC(C)C)cc2I)c(OCc2ccccc2)c(COc2ccc(CNCCC(C)C)cc2I)c1 [TCMDC-137255],104.7%,
Cc1[nH]c(C)c(-c2ccc(OCc3ccc(F)cc3)cc2)c(=O)c1Br [TCMDC-138928],4.156%,
CN1CCCc2cc(NC(=O)c3cc(-c4ccc(Cl)cc4)cs3)ccc2C1 [TCMDC-134050],7.243%,
c1ccc(-c2[nH]c3ccccc3c2CN2CCC(N3CCCCC3)CC2)nc1 [TCMDC-141636],54.53%,
O=C(Nc1ccnc(N2CCCN(Cc3cccc(O)c3)CC2)c1)c1ccc(F)cc1 [TCMDC-134961],-9.577%,
COc1ccc(CC(=O)Nc2ccc(Nc3nc(C)cc(N(C)C)n3)cc2)cc1 [TCMDC-124973],14.2%,

Structure (SMILES),% Inhibition,% Inhibition (% Inhibition)
COc1ccc(-c2ccc(NC(=O)c3ccc(C#N)cc3)cc2)cc1CN1CCNCC1 [TCMDC-132516],43.65%,
O=S(=O)(NCCN1CCCC1)c1ccc(-c2ccc(CNCc3ccc(F)cc3)cc2)cc1 [TCMDC-132280],62.82%,
Cc1cccc2nc(-c3cccc(-c4ccc(NC(=O)NC5CC5c5ccccc5)cc4)c3)[nH]c12 (stereo not drawn) [TCMDC-133252],-20.42%,
CN(C1CCC(NC(=O)/C=C/c2ccccc2)CC1)C1CC2(CCN(C(=O)OC(C)(C)C)CC2)c2ccccc21 (stereo not drawn) [TCMDC-132880],63.78%,
Cc1cc(N)nc2ccc(-c3cccc(CN)c3)cc12 [TCMDC-137784],92.85%,
NC(=O)COc1cccc2c1CCN(CCN1CCC(NC(=O)c3ccc(-c4ccc(Cl)cc4)cc3)CC1)C2 [TCMDC-135479],-28.95%,
CCOc1ccc(Br)cc1/C=C/C(=O)Nc1ccc2c(c1)CCCN(C)C2 [TCMDC-134049],5.79%,
CCCCC1=CC2C(=O)C(C(=O)OC)=CN=C2C=C1OCc1ccccc1 (stereo not drawn) [TCMDC-137492],62.56%,
Cc1ccc(C(O)CNc2ccnc(Nc3cccc(-c4csc(C)n4)c3)n2)cc1 (stereo not drawn) [TCMDC-136570],6.544%,
CCCCCCN1CCC(CNCc2cccc([N+](=O)[O-])c2)CC1 [TCMDC-141211],17.53%,
COc1ccc2nccc([C@@H](O)CN3CCC(NC(=O)c4cc5c(Cl)cc(Cl)cc5[nH]4)CC3)c2c1 [TCMDC-141039],-18.46%,
S=C(NN=Cc1ccccn1)NC1CC2C=CC1C2 (stereo not drawn) [TCMDC-125752],132.2%,
CC(C)C(=O)NC(c1ccc(N(C)C)cc1)c1cc(Cl)c2cccnc2c1O (stereo not drawn) [TCMDC-123643],90.13%,
O=C(c1cc2ccccc2o1)N1CCc2cc3nccc(N4CCN5CCC[C@H]5C4)c3cc21 [TCMDC-140037],-9.524%,
COc1cc2nc(SCCCC#N)n(C3CCCCCC3)c(=N)c2cc1OC [TCMDC-123768],60.07%,
Cc1cccc2[nH]c(-c3ccc(-c4ccc(CNCc5ccccc5)cc4)s3)nc12 [TCMDC-132709],-2.299%,
CCC(CC)(Cc1ccccc1)NC(=O)[C@H](CC1CCCCC1)Nc1ccc(C#N)c2ccccc12 [TCMDC-136634],-0.7992%,
Cc1cc(NN=Cc2ccccn2)c2cc(C(F)(F)F)ccc2n1 [TCMDC-142022],35.2%,
Cc1cc([N+](=O)[O-])ccc1N1CCN(CCCCNC(=O)c2ccc(NC(=O)c3ccc(Cl)cc3)cc2)CC1 [TCMDC-138261],16.06%,
CN(c1ccc(NC(=O)Nc2cc(C(F)(F)F)ccc2F)cc1)c1ccnc(NCCN2CCOCC2)n1 [TCMDC-141590],51.14%,
COc1cc(Cc2cnc(N)nc2N)cc(OCCn2ccccc2=O)c1OC [TCMDC-137347],-6.593%,
COc1ccc2nccc([C@@H](O)CN3CCC(NC(=O)c4ccc(-c5ccc(C#N)cc5)cc4)CC3)c2c1 [TCMDC-141001],7.804%,

Structure (SMILES),% Inhibition,% Inhibition (% Inhibition)
CCOC(=O)NC1=NC(C)(C)N(OCCCOc2cc(Cl)c(Cl)cc2Cl)C(NC(=O)OCC)=N1 [TCMDC-131743],1.787%,
Cc1cccc2[nH]c(-c3cccc(-c4cccc(NC(=O)NCc5cccc(F)c5)c4)c3)nc12 [TCMDC-133291],37.78%,
COc1ccc2c(c1C1CCN(CCCCNC(=O)c3ccc(NC(=O)c4ccc(Cl)cc4)cc3)CC1)CCCC2 [TCMDC-138553],46.07%,
Cc1cccc(OCC2CCN(c3ncc(C(=O)NC4CC4)cc3Cl)CC2)c1 [TCMDC-134058],0.6256%,
CC(CN(C)C)C(=O)Nc1ccc(-c2csc(-c3nc4ccccc4[nH]3)c2)cc1 (stereo not drawn) [TCMDC-132390],44.44%,
COc1cccc(C(O)CNc2ccnc(Nc3cccc(-c4csc(C)n4)c3)n2)c1 (stereo not drawn) [TCMDC-136574],8.83%,
O=C(Nc1ccc(Cl)c(Cl)c1)N[C@H]1CCN(CCCCCNC(=O)C2CC2c2ccc(Cl)c(Cl)c2)C1 (stereo partly drawn) [TCMDC-136266],-8.426%,
O=C(CNCC1CCCCC1)Nc1cc(C(F)(F)F)ccc1Cl [TCMDC-124505],6.087%,
COc1c(CNCCCCCCNCc2cc(Cl)c3ccccc3c2OC)cc(Cl)c2ccccc12 [TCMDC-137958],32.17%,
Cc1cccc2nc(-c3ccc(-c4cccc(CNCCNC(=O)c5ccnn5C)c4)s3)[nH]c12.O=C(O)C(F)(F)F [TCMDC-133015],-0.5354%,
Cc1cc(NC(=O)Nc2cccc(C#N)c2)c2ccccc2n1 [TCMDC-138953],4.681%,
O=C(NC1CCN(c2ccnc3cc(Cl)ccc23)C1)c1ccc(F)cc1 (stereo not drawn) [TCMDC-133653],-3.627%,
CN(C)S(=O)(=O)n1ccc2c3c(N)nc(N)nc3ccc21 [TCMDC-137973],-6.92%,
Clc1ccc(CNc2ccnc(NCc3ccc4c(c3)OCCCO4)n2)c(Cl)c1 [TCMDC-135116],30.31%,
CCOC(=O)c1ccc(NC(=O)N(Cc2ccc(-c3ccc(CN4CCNCC4)cc3)cc2)C2CCN(Cc3ccccc3)CC2)cc1 [TCMDC-139651],101.9%,
CCC1CN2CCc3c([nH]c4ccccc34)[C@@H]2C[C@@H]1CC1NCCc2cc(OC)c(OC)cc21 (stereo partly drawn) [TCMDC-142009],,-17.31%
COC(=O)c1ccc(CC(C)NCC(O)c2cccc(C(F)(F)F)c2)cc1C (stereo not drawn) [TCMDC-131470],8.047%,
O=C(O)C(F)(F)F.c1cc(CNCCc2ccncc2)cc(-c2ccc(-c3nc4ccccc4[nH]3)cc2)c1 [TCMDC-132856],-34.48%,
Cc1ccc(NC(=O)c2ccc3ncccc3c2)cc1OC1CCN(Cc2ccsc2)CC1 [TCMDC-134270],12.12%,
Cc1ccc(Nc2nc3cc(N(C)c4ccnc(Nc5cccc(CCS(C)(=O)=O)c5)n4)ccc3n2C)cc1 [TCMDC-138853],-59.51%,
Cc1cccc2nc(-c3ccc(-c4cccc(CNCCN5CCNCC5)c4)cc3)[nH]c12 [TCMDC-132867],101.3%,
Cc1[nH]c(C)c(-c2ccc(Oc3cccc(Cl)c3)cc2)c(=O)c1Cl [TCMDC-137395],75.57%,
